The list is not random: actives were taken first. Their share in the collection is about 3.1%.
VDR inh = vitamin D3 receptor (human) inhibition; VDR-SRC2-3 peptide fluorescence polarization, 2 h; Potency, µM, usual class: inhibitors; hit rate 0.93% among 400,000; AID 504847
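The screen uses fluorescence polarization to detect compounds that interfere with recruitment of the SRC2-3 coactivator peptide to VDR; plates are read after 2 h at room temperature.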
TSHR antag = human thyrotropin receptor antagonism; P16473; TSHR-expressing cells, TSH-stimulated cAMP HTRF, 2 h; active compounds read low; activity change, negative = inhibition, % at 11.5 µM; hit rate 0.2% among 330,000; AID 504810;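 active = activity change below a set negative limit, meaning inhibition stronger than a set level, cut at about -70% in these data; inconclusive = activity change between two set negative limits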
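TSHR-expressing cells, 200/well, pre-treated with compound, then stimulated with EC80 TSH (4nM final) for 2 hours at 37 deg C. cAMP measured by competitive HTRF: anti-cAMP cryptate antibody in lysis buffer plus cAMP-d2, read after 30 minutes at room temperature.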
PLK1 PBD block = inhibitors of human PLK1 polo-box domain binding. P53350. hit rate 2.8% among 360,000. Plk1 PBD binding of FITC phosphopeptide, fluorescence polarization. AID 720504. Potency, µM, most hits filed as inhibitors; also: series mostly up to about 57 µM; nearly all actives have a fitted effect of over 65% in size
Vif-APOBEC3F blk = Vif-A3F binding inhibition; Potency, µM (highest dose often 46.1 µM); HeLa A3F-eYFP + Vif (tagged APOBEC3F with the HIV-1 protein that degrades it), YFP fluorescence increase; hit rate 0.2% among 390,000; also: nearly all actives have a fitted effect of over 65% in size
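HeLa cells stably expressing Vif plus C-terminally eYFP-tagged A3F were seeded, incubated overnight at 37 deg C, dosed with compound, incubated overnight again at 37 deg C. Yellow fluorescence (Ex 488/Em 500-530) reported blocked Vif-mediated A3F-eYFP degradation.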
Vif-A3G inh = blocks the Vif interaction with human APOBEC3G; Q9HC16; HeLa A3G-eYFP + Vif (tagged APOBEC3G with the HIV-1 protein that degrades it), YFP fluorescence, overnight; Potency, µM (top dose mostly 46.1 µM), hits mostly inhibitors; hit rate 0.076% among 410,000; AID 602310; also: nearly all actives have a fitted effect of over 60% in size
Target sequence (Q9HC16 whole entry, looked up): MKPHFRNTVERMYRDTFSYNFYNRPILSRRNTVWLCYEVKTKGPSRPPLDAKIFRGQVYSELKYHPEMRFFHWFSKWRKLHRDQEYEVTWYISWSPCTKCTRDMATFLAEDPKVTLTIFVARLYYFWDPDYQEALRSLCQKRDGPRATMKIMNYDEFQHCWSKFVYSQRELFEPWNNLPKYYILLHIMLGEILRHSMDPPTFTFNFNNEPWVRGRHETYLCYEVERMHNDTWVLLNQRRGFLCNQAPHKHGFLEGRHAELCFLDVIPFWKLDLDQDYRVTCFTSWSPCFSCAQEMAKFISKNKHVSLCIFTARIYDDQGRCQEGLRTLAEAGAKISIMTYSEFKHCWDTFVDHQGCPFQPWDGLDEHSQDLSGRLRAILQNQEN
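Read-out is eYFP fluorescence (Ex 488/Em 500-530) from Vif-expressing HeLa A3G-eYFP cells; more signal means A3G escaped Vif-mediated degradation. Cells plated overnight, compound pinned in, incubated overnight at 37 deg C.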
Numbers stand for hits; n = inactive; u = inconclusive; x = no result shown. Unless noted, calls follow the shape of the dose curve; as a rule, active = well fitted curve in the direction sought with a large enough effect; inconclusive = small, poorly fitted or top-dose-only effect, or another doubt; inactive = no such curve, though single readings can be large; an effect the other way counts as inactive or inconclusive.

SMILES	VDR inh	TSHR antag	PLK1 PBD block	Vif-APOBEC3F blk	Vif-A3G inh
Cc1nc(N(C)C)c2sc(=S)n(-c3ccccc3)c2n1	n	n	27µM	n	n
Cc1ccc(-c2nc3c(c(SCC(=O)N4CCOCC4)n2)Cc2c(CO)cnc(C)c2O3)cc1	n	n	u	n	n
O=C1CNC(=O)/C1=C/c1ccc(Br)cc1	n	n	7.5µM	n	n
N#Cc1ccccc1NC(=O)C(=O)NCCc1csc2nc(-c3cccc(F)c3)nn12	n	x	x	n	n
CC(C)(C)OC(=O)NS(=O)(=O)Nc1ccccc1Br	n	x	x	x	n
CC1(C)OC(=O)C2(Cc3ccc(Cl)cc3N3CCCC32)C(=O)O1 (configuration not stated)	n	x	x	x	n
COC(=O)c1c(Cl)c2n3ccccc3c(C)c(-c3ccccc3)c-2c1C(=O)OC	n	n	23.8µM	n	n
CC(=O)C(=Nc1ccccc1Cl)NNc1ccc(Cl)cc1	45µM	n	n	n	n
CCCCC1Cc2[nH][nH]c(=O)c2C(c2ccc(F)cc2)O1 (configuration not stated)	x	x	8.4µM	x	x
COc1ccc(S(=O)(=O)NCC2CCC(C(=O)NCc3ccco3)CC2)cc1 (configuration not stated)	n	n	10.6µM	n	n
CCCCN1CC(C)(C)Oc2cccc(F)c2S1(=O)=O	n	x	n	n	n
COCCNC(=O)C1(C)CCCN(CCC(=O)c2ccc(Br)cc2)C1 (configuration not stated)	x	x	9.5µM	x	n
CCOC(=O)c1c(C)n(C)c2ccc(OC)c(NC(=O)CN3CCSCC3)c12	n	n	n	n	n
COCc1ccc(C(=O)N2CCCC(C(=O)c3ccc(Cl)cc3C)C2)o1 (configuration not stated)	u	n	19µM	n	n
COc1ccc(C(=O)Nc2sc3c(c2C#N)CCN(C(C)=O)C3)cc1	n	n	n	n	10µM
C[S+](C)CC(=O)c1ccc2ccccc2c1	x	x	x	x	n
O=C(CCC1CCCN(C(=O)c2cncs2)C1)NCc1ccc(F)c(F)c1 (configuration not stated)	u	n	30µM	n	n
Cn1c(CNC(=O)c2ccc(Cl)cc2)nnc1SCC(=O)NC1CCCC1	n	-98	n	n	n
FC(F)(Cl)c1nnc2ccc(Sc3ccccn3)nn12	n	n	21µM	n	n
O=C(Cn1ncc2c([nH]c3ccccc32)c1=O)NCC1CCN(Cc2ccc(F)cc2)CC1	n	-138	n	n	n
Cc1ccccc1NC(=S)Nn1cnnc1	u	n	15µM	n	n
Cn1nnnc1SCC(=O)NC(=O)Cc1ccccc1	n	n	2.99µM	n	n
CC(C)(C)C1CCc2c(sc(NC(=O)CCC(=O)O)c2C(=O)Nc2ccccc2C(F)(F)F)C1 (configuration not stated)	n	x	x	n	n
O=c1[nH][nH]c2c1C(c1ccc(F)cc1)OC(CCc1ccccc1)C2 (configuration not stated)	x	x	11µM	x	x
O=C1CC2(CCCC2)CC(=O)N1CCNC[C@H]1COc2ccccc2O1	n	x	x	x	x
SMILES	VDR inh	TSHR antag	PLK1 PBD block	Vif-APOBEC3F blk	Vif-A3G inh
O=C1OC(c2ccccc2)(c2cc(Br)c(O)c(Br)c2)c2ccccc21 (configuration not stated)	n	x	23.8µM	n	n
O=[N+]([O-])c1ccc2nc(-c3ccc(Cl)cc3)[nH]c2c1	n	n	n	n	n
Cc1ccc(S(=O)(=O)/N=C2/NC(=O)/C(=C\c3ccccc3)S2)cc1	79µM	x	24µM	n	n
O=[N+]([O-])c1ccc(Sc2ccccn2)nc1	n	n	n	n	n
O=C(CCN1CCC(c2ccccc2)C1)c1ccc2c(c1)OCCO2 (configuration not stated)	14µM	n	6µM	n	n
Cc1ccccc1Cn1c(=N)n(CC(=O)c2ccc([N+](=O)[O-])cc2)c2ccccc21	n	n	n	28µM	n
O=C(O)CC/C=C\CC[C@@H]1[C@@H](N2CCCCC2)[C@@H](O)C[C@@H]1OCc1ccc(-c2ccccc2)cc1	n	x	x	x	x
O=C(NC1CCCCCC1)c1ccc2c(c1)sc1nc(-c3ccccc3)cn12	n	x	x	5µM	n
Cc1cc(C(=O)COC(=O)c2cccnc2Cl)c(C)n1CC1CCCO1 (configuration not stated)	89µM	n	n	n	n
CC1(CCc2ccccc2)NC(=O)N(CC(=O)N2CC(=O)Nc3ccccc32)C1=O (configuration not stated)	n	-76.8	n	n	n
O=C(N/N=C/c1ccc(-c2cccc([N+](=O)[O-])c2)o1)[C@H]1C[C@@H]1c1ccccc1	n	n	n	n	n
OC(CN1CCCCC1)c1ccccc1 (configuration not stated)	x	x	x	x	n
C#CCN(C1CCCC1)S(=O)(=O)C=C	x	x	x	x	n
COc1ccc(C(=O)Oc2c(Sc3ccccc3)c(C)nn2-c2ccccc2)c(OC)c1	n	x	x	n	n
COc1ccc(NC(=O)CN(c2cc(C)cc(C)c2)S(=O)(=O)c2c(C)n[nH]c2C)cc1	89.1µM	n	29.9µM	n	n
O=C(C[n+]1cccc(I)c1)c1ccc(F)cc1	x	x	x	x	n
CC(=O)NC(Cc1ccccc1)C(=O)NC1CCN(C(=O)c2ccc([N+](=O)[O-])cc2)CC1 (configuration not stated)	n	n	3.4µM	n	n
COC(=O)C1=C(C(=O)OC)C(c2ccc(OC)c(OC)c2)c2sc(=O)[nH]c2S1 (configuration not stated)	79µM	n	n	n	n
Cc1cccc(C)c1Nc1c(-c2ccccc2Cl)nc2cnccn12	n	x	x	n	n
COc1ccc(-c2nc(CN3CCC(C(=O)NCC4CCCO4)CC3)c(C)o2)cc1OC (configuration not stated)	n	n	21µM	n	n
O=C(Nc1ccccc1)c1ccc2snnc2c1	u	n	27µM	n	n
COc1ccccc1NC(=O)CSCc1cc(=O)c2cccc(Cl)c2[nH]1	n	x	x	n	n
CCc1ccccc1N1CC(c2nc3ccccc3n2CCCOc2ccc(Cl)cc2)CC1=O (configuration not stated)	n	x	x	n	n
O=C(c1cc(-c2ccc(Br)cc2)on1)N1CCc2ccccc2C1	u	n	33.6µM	n	n
O=C(/C=C/c1ccccc1)C1C(=O)c2ccccc2C1=O	n	n	n	n	n
COc1ccc(C(=O)O)cc1S(N)(=O)=O	n	n	n	n	n
COc1cc2c(cc1O)C(Cc1ccc(O)cc1)[N+](C)(C)CC2 (configuration not stated)	n	x	x	x	x
